This note sets out measurements from PubChem BioAssay (NCI).

Each structure is given as a SMILES string. This is part of a sample that, as a whole, favours compounds with a hit. Of some 79,000 tested, about 15% had one in any assay. Unmarked numbers belong to inactive results. Activity calls are given as the source filed them. Rule as the data show it: active = growth inhibition above about 70%; inactive = the rest.

The assay is described as follows: NCI Yeast Anticancer Drug Screen. Data for the bub3 strain (AID 167). As to conditions: S. cerevisiae bub3 mutant strain, at 5.0 µM (retest, dose inferred, filed as 0.5), stronger effect = higher value. The method, boiled down:
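Steps: expose the mutant yeast strain to compound; grow alongside vehicle-treated cultures; measure growth; express inhibition against the vehicle cultures.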
In the case of `Cc1cn(C2CC(Br)C(COC(c3ccccc3)(c3ccccc3)c3ccccc3)O2)c(=O)[nH]c1=O` (stereo unspecified), the growth inhibition is 6%.

As to `CC1CCN(CCOC(=O)C(c2ccccc2)C2C=CCCC2)C1` (stereo unspecified), the growth inhibition was 9%.

With `C=CC(c1ccccc1)[C@@]1(OC(C)=O)C(=O)C(=O)OC1C1COC(C)(C)O1` (stereo partly specified), the growth inhibition was 84% (active).

As for `CC(C)S(=O)(=O)ON1C(=O)c2ccc(N(C)C)cc2C1=O`, the growth inhibition is 17%.

Consider `CCCC(Sc1ccccc1)c1ccccc1NC(C)=O` (stereo unspecified), for which the growth inhibition was 6%.

On to `Oc1c(C(Nc2ccccn2)c2ccccc2)ccc2cccnc12` (stereo unspecified), for which the growth inhibition was -9%.

With `CC(=O)NC1=C(Cl)C(=O)c2ccccc2C1=O`, the growth inhibition is 96% (active).

With `CC1OC(c2ccc3c(c2)OCO3)OC1C` (stereo unspecified), the growth inhibition was -8%.

For the compound `CN(C)CC(CN1CCCC1)C(=O)c1ccccc1` (stereo unspecified), the growth inhibition is 6%.

For `O=S(=O)(O)c1ccc2c(c1)C1C(C3C2C2(Cl)C(Cl)=C(Cl)C3(Cl)C2(Cl)Cl)C2(Cl)C(Cl)=C(Cl)C1(Cl)C2(Cl)Cl` (stereo unspecified), the growth inhibition is 21%.

Take `Cc1cc(Cl)nc2ccc(Cc3ccc4nc(Cl)cc(C)c4c3)cc12`: the growth inhibition was 8%.

Consider `CC1CCC2(C)C(CC=C(C=O)C2(O)C=O)C12CO2` (stereo unspecified), for which the growth inhibition was 99% (active).

For the compound `Cc1c(C)c(C)c(C(=O)c2ccccc2C(=O)NCCSC(C)(C)C)c(C)c1C`, the growth inhibition was 44%.

Regarding `O=[N+]([O-])C(=C1Nc2ccccc2N1)C(Cl)=C(Cl)Cl`, the growth inhibition was 11%.

As for `CCCCNc1ccc(C(=O)OC2CCN(C)CC2)c(Cl)c1`, the growth inhibition was 99% (active).

As to `CC(C)(C)OC(=O)c1ccc(NCC2=C(Br)C(=O)C=CC2=O)cc1`, the growth inhibition is 0%.
